Screens as filed in PubChem.
Shown are actives, neighbours in structure and some others; about 2% of the full set was active somewhere.
bovine MsrA act: bovine MsrA enzyme activators, primary screen, biochemical, absorbance, HTS; Methionine sulfoxide reductase A (Bos taurus); purified bovine MsrA, absorbance read-out; activation, % at 10.6 µM; 360,000 compounds, 0.3% hits; in the data active means activation above about 7.5%;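 further: 0% = vehicle and 100% = reference activator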
PKA-R2B act: activators of PKA-R2B holoenzyme, primary screen, biochemical, fluorescence polarization, Cy5-IP20, human | activation, % at 11.4 µM | cAMP-dependent protein kinase catalytic subunit beta (Homo sapiens) + cAMP-dependent … | PKA-R2B holoenzyme dissociation; R2B truncated from residue 108, S112A mutant; 0% DMSO only, 100% 113 µM cGMP | AID 504700, 2011 | 340,000 compounds, 0.079% hits;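 active means activation above a cutoff set at the mean over all compounds plus 3 SD, cut at about 18% in these data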;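 further: higher means more holoenzyme dissociation and a rise in polarization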
Target sequence (P31323 whole entry, looked up, other chains not shown, the tested form may be a part): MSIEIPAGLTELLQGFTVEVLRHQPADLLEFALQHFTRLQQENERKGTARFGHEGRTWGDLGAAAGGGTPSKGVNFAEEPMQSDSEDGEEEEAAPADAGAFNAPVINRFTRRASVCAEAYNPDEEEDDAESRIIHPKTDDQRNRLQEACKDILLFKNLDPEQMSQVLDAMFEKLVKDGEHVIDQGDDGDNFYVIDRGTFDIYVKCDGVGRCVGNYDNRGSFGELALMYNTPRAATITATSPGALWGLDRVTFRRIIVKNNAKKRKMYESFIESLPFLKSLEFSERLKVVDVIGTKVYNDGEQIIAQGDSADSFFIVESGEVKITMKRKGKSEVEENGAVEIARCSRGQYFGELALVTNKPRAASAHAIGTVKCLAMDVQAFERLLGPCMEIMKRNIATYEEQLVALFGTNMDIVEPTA
PKA-R1A act: activators of PKA-R1A holoenzyme, primary screen, biochemical, fluorescence polarization, Cy5-IP20, bovine R1A, mouse PKAc. 340,000 compounds, 0.083% hits. activation, % at 11.4 µM. cAMP-dependent protein kinase type I-alpha regulatory subunit (Bos taurus) + …. PKA-R1A dissociation; scaled: DMSO 0%, 113 µM cGMP 100%;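 active means percent activation above the mean of all tested compounds plus 3 SD, cut at about 19% in these data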;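 further: higher means more PKAc released from R1A so a rise in polarization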
MsrA inhibitor: bovine MsrA enzyme inhibitors, primary screen, biochemical, absorbance, HTS | inhibition, % at 15.5 µM | purified bovine MsrA, absorbance read-out | 360,000 compounds, 0.75% hits | AID 651718, 2012; in the data active means inhibition above about 4.5%;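 further: 0% = vehicle wells with enzyme and 100% = reference inhibitor wells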
Mot1-301 SUMO: yeast Mot1-301 growth rescue at high temperature, primary screen, SUMOylation pathway inhibitor project, S. cerevisiae, ATP luminescence, 38.5C; 320,000 compounds, 1% hits; growth rescue, % at 18.8 µM; S. cerevisiae Mot1-301 growth rescue; percent above DMSO median, 100 means doubled;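 active means every valid replicate shows activation above 250% relative to neutral control wells; inactive means the rest, any valid replicate at or below 250%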;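 further: OY570 slx delta 5 strain wells were the positive control but not used for scaling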
Yeast Mot1 SUMO: growth restoration of Mot1-301 yeast on galactose, dose response, SUMO pathway inhibitor project, whole organism, S. cerevisiae, ATP luminescence, cherry-picked samples; shares compounds with Mot1-301 SUMO; 2,300 tested, under 10 active; AID 493004, 2010; S. cerevisiae Mot1-301 galactose growth, 24 h; -100 = growth of slx-deleted rescue strain; growth activity, percent, % at 42 µM;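 active means Signal drops as the depositor expects, and the fitted half-maximal dose is no more than ten times the top valid tested dose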;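 further: more negative values mean stronger growth rescue toward the control strain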
The depositor's hits bear a star; / = not tested or not shown; + = active, no number; [ ] = dose if it differs, or a comment.

SMILES | bovine MsrA act | PKA-R2B act | PKA-R1A act | MsrA inhibitor | Mot1-301 SUMO | Yeast Mot1 SUMO
COc1ccc(-c2c(C)nn3c(C)cc(C)nc23)cc1 | -6 | -9 | -8 | 0 | 519* | 0
CCn1c(N2CCN(C(=O)C34CC5CC(CC(C5)C3)C4)CC2)nc2ccccc21 | 4 | -13 | -9 | / | 389* | 0
COc1ccc(NC2CC(=O)N(C(C)C)C2=O)cc1 (stereo unspecified) | -4 | 3 | 2 | 0 | 507* | 0
C[C@]1(C(=O)NCCCNc2ncc(C(F)(F)F)cc2Cl)C=C[C@@H](Cc2ccccc2)N1C(=O)c1ccccc1 | 4 | -11 | -16 | / | 11 | /
COC(=O)[C@]12C[C@H](CC(=O)N3CCN(C(=O)c4ccco4)CC3)C(=O)N(Cc3ccccc3)C1=C[C@H](C(C)(C)C)O[C@@H]2C | / | / | / | 0 | / | /
Cc1ccc(S(=O)(=O)NC2CCCCCCC2)cc1 | -3 | 8 | 3 | -1 | 454* | 1
Cc1[nH]nc2c1C(c1cccs1)C1=C(CCCC1=O)N2 (stereo unspecified) | -5 | -2 | -4 | 2 | -10 | /
COc1ccc(S(=O)(=O)Nc2c(C(=O)O)[nH]c3ccc(OC)cc23)cc1 | -7 | 11 | 1 | 0 | 9 | /
CCC(C)(C)n1nnnc1C(c1ccncc1)N1CCC(Cc2ccccc2)CC1 (stereo unspecified) | 0 | -1 | -9 | 0 | 30 | /
COC(=O)c1ccncc1C(=O)Nc1ccc(Oc2ncc(C(F)(F)F)cc2Cl)cc1 | -1 | -4 | 9 | 1 | 369* | -1
NC(=O)[C@@H]1CCCN1C(=O)[C@@H](Cc1ccccc1)NC(=O)[C@H]1O[C@@H](n2ccc(N)nc2=O)[C@H](O)[C@@H]1O | / | / | / | 0 | / | /
COCc1[nH]nc2c1C(c1ccc(Br)cc1)N(Cc1ccccc1)C2=O (stereo unspecified) | / | / | / | 0 | / | /
N#Cc1ccc2nc(-c3ccc(CN4CCC5(CC4)CNc4ccccc45)cc3)c(-c3ccccc3)nc2c1 | / | / | / | 2 | / | /
COc1cc2c(cc1OC)CN(S(=O)(=O)c1cccc(F)c1)CC2 | -2 | 0 | -3 | -1 | + | 0
Cc1nc(-c2ccccc2)cc(N2CCCC2)n1 | -4 | 7 | 1 | -1 | -7 | /
CC12CCC(=O)C=C1CCC1C2C(O)CC2(C)C1CCC2(O)C(=O)COC(=O)CCC1CCCC1 (stereo unspecified) | 0 | / | / | / | / | /
CSCC[C@H](NC(=O)CC(C)(C)C)c1nc2ccccc2[nH]1 | -13 | 2 | 6 | 0 | 422* | 1
Cc1ccc(-c2nc(=S)c3c(n2CCN2CCOCC2)CC(C)(C)OC3)cc1 | -13 | 0 | 5 | 4 | -2 | /
Cc1ccc(C(=O)NCC(=O)Nc2ccc3c(c2)OCCO3)cc1 | -1 | -12 | -2 | 0 | 580* | 0[21 µM]
O=C(Nc1ccc(F)cc1)NC1CCCCC1 | -6 | -7 | -6 | 2 | 5 | /
CC(C)CNc1cc(=O)n(C)c(=O)n1C | 0 | -2 | -4 | 3 | 392* | -1
Clc1cc2c(cc1/C=N/Nc1nc(N3CCOCC3)nc(N3CCOCC3)n1)OCO2 | -4 | -15 | -18 | 4 | 10 | /
O=C(NCc1cccnc1)C1CCN(S(=O)(=O)c2cccnc2)CC1 | -3 | 11 | 3 | 0 | + | -1
C[C@@H]1CCCCO[C@@H](CN(C)C(=O)CCC(F)(F)F)[C@@H](C)CN([C@H](C)CO)C(=O)c2cc(NS(=O)(=O)c3cccs3)ccc2O1 | / | / | / | 0 | / | /
C=CCCC1CN(Cc2ccc(OC)cc2)S(=O)(=O)c2c(Oc3ccc(C(C)C)cc3)cccc2O1 (stereo unspecified) | / | / | / | 1 | / | /
COC(=O)/C=C1\Nc2ccc(Cl)cc2C(=O)NC1=O | / | / | / | 0 | / | /
COc1cccc(C(=O)N2CCN(S(=O)(=O)Cc3ccccc3)CC2)c1OC | 0 | -17 | 3 | -1 | 530* | 0
CCN(C(=O)Nc1ccccc1OC)c1c(N)n(Cc2ccccc2)c(=O)[nH]c1=O | -4 | 0 | -3 | 0 | 471* | 0
